The campaign covered roughly 290,000 compounds. Fewer than 10 were called active. Another 3% or so got no clear call; they are omitted. Calls come from the whole dose curve; as a rule, active = well fitted curve in the direction sought with a large enough effect in the polarisation (not every such curve was filed as active); inconclusive = small, poorly fitted or top-dose-only effect, or effect the other way, or a change in a side signal; inactive = no such curve, though single readings can be large or run the other way; the % refers to the polarisation. These entries were drawn from the full list.
Experiment: qHTS Assay for Inhibitors Targeting the Menin-MLL Interaction in MLL Related Leukemias: Competition With Fluorescein Labeled MLL-derived Peptide; note: % of control where 0% means no effect
Conditions: Fluorescence polarization, fluorescein-MLL peptide displacement from menin; series mostly up to 61.4 µM; FP activity change: at the top concentration
Text: qHTS Assay for Inhibitors Targeting the Menin-MLL Interaction in MLL Related Leukemias NIH Chemical Genomics Center [NCGC] NIH Molecular Libraries Probe Centers Network [MLPCN] MLPCN Grant: MH084875-01A1 Assay Submitter (PI): Jolanta Grembecka, Tomasz Cierpicki, University of Virginia Translocations of the MLL (Mixed Lineage Leukemia) gene are frequently found in human leukemias affecting both children and adults. Fusion of MLL to one of more than 60 genes results in generation of oncogenic proteins upregulating Hox genes, which are vital to blood cell development. Patients harboring fusion of the MLL gene suffer from aggressive leukemias and respond poorly to available therapies. All of the oncogenic fusion proteins have a preserved N-terminal fragment of MLL that has been identified to interact with menin. It has been recently discovered that association with menin is critical to the leukemogenic activity of the MLL fusion oncoproteins. Selective targeting of the menin-MLL interaction could provide an attractive therapeutic approach to develop novel drugs for MLL-related leukemias. Small molecules blocking the menin-MLL interaction should reverse the oncogenic potential of MLL fusion proteins. We have developed and optimized a fluorescence polarization-based assay for the identification of Menin-MLL inhibitors. The assay was run employing two different MLL-derived peptides. The present assay uses a 12 amino acid peptide labeled with fluorescein at its N-terminus. This peptide consists of the menin high affinity binding motif from MLL and is potently bound by menin. Another peptide with a mutated sequence, labeled with Texas Red, was used in parallel as a less stringent screen for inhibitors.
The Menin protein, the MLL-wild type (w.t.) derived peptide (N-terminal 12 amino acids), the MLL-derived peptide labeled with Texas Red and the MLL-w.t. peptide labeled with Fluorescein were kindly supplied by laboratory of Dr. Jolanta Grembecka, University of Virginia. All protein and peptide solutions were stored in single use aliquots at -80C. The Eu3+ Cyrptate-conjugated mouse monoclonal antibody anti-6 Histidine (Eu3+-AB) and the Streptavidin-XL665 conjugate (XL665) were purchased from Cisbio International (Bedford, MA). All antibody and XL665 conjugate solution stocks were stored in single use aliquots at -20C. The Buffer components for all assays were purchased from Sigma-Aldrich (St. Louis, MO) and Invitrogen (Carlsbad, CA). FP Assay Reagents: 1. FP reaction buffer: 50 mM Tris-HCl pH 7.5, 50 mM NaCl, 1mM DTT. Before use, 0.05% BSA is added. 2. Menin protein, MLL-w.t. labeled with fluorescein, MLL-mutant peptide labeled with texas red. Stored in singe use aliquots at -80C. 3. MLL-w.t. unlabeled peptide as positive control: 10 uM final in FP buffer. FP Assay Procedure: 1. Prepare Menin at 200 nM, MLL-w.t.-fluorescein at 25 nM, and MLL-mutant-texas red at 50 nM mixture in FP buffer. 2. Prepare Menin at 200 nM, MLL-w.t.-fluorescein at 25 nM, MLL-mutant-texas red at 50 nM, and 10 uM MLL-w.t. unlabeled mixture in FP buffer. 3. Prepare MLL-w.t.-fluorescein at 25 nM and MLL-mutant-texas red at 50 nM mixture in FP buffer. 3. Dispense 4 ul per well of reagent in step 1 in columns 2, 4 - 48 in a black 1536 well plate, dispense 4 ul per well of reagents from steps 2 and 3 in columns 1 and 3 respectively. Incubate plate at ambient for 15 minutes. 4. Transfer 23 nl per well of compound to plate and incubate at ambient for 1 hr. 5. Read fluorescence polarization for each label using the PerkinElmer Envision. Envision protocol for fluorescein: FITC FP Dual Enh Mirror, Excitation filter 480, Emission filter (1) P-pol 535, Emission filter (2) S-pol 535 Envision protocol for texas red: FP Dual Enh Mirror, Excitation filter 555, Emission filter (1) P-pol 632, Emission filter (2) S-pol 632

FP activity change, inactive:
Cc1ccc(-c2noc(C3CCCN(C(=O)c4cccc(Cl)c4)C3)n2)o1 (stereo not drawn) -0.951%
CS(=O)(=O)N1CCc2nc(-c3ccccc3)sc2C1 2.34%
Cc1cc(C)c(NC(=O)CN2CCCCCC2)c(C)c1 -5.8%
COc1ccccc1-c1sc2ccccc2c1-c1ccc(C(C)=O)cc1 -1.43%
CCCC(C(=O)NC1CCCC1)N(C(=O)Cn1nnc(-c2ccc(C)o2)n1)c1cccc(O)c1 (stereo not drawn) -0.769%
Cc1ccc(CSc2nsc(C)c2C#N)cc1 7.64%
Cn1cc(S(=O)(=O)Nc2ccc(Cl)cc2Cl)c(=O)n(C)c1=O -8.92%
CCc1ccc(C(=O)NN=C2CCCCCC2)s1 1.51%
CCOc1ccccc1N1C(=O)CC(Sc2nccc(C)n2)C1=O (stereo not drawn) -0.762%
COc1cccc(-c2noc(C3CCCN(C(=O)c4ccc(F)cc4)C3)n2)c1 (stereo not drawn) -1.5%
O=S(=O)(Cc1cc(Cl)nc(-c2cccnc2)n1)c1ccccc1 0.869%
Cc1noc(C)c1-c1ccc2ncnc(NCc3ccc4[nH]ccc4c3)c2c1 -0.0639%
CCN(CC(=O)NCC(=O)Nc1cccc(C)c1C)Cc1ccccc1 3.07%
CCCSc1nc2sc3c(c2c(=O)n1-c1ccc(OC)cc1)CCN(C)C3 13%
COc1ccccc1-c1cnn2c(N3CCOCC3)cc(C)nc12 37.1%
CCC1CCCCN1C(=O)CSc1nc2c(c(=O)n1C)SC(C)C2 (stereo not drawn) -0.813%
C=CCNC(=S)/N=c1/ccccn1Cc1ccccc1 -0.235%
COc1cc2ccccc2cc1C(=O)N(CCN(C)C)c1nc2c(F)cccc2s1 -2.7%
CC1CN(C(=O)CCC(=O)NC2CCN(Cc3ccccc3)CC2)c2ccccc2O1 (stereo not drawn) 0.0632%
COc1ccc(CC(=O)N/N=C/c2cc([N+](=O)[O-])cc(Br)c2O)cc1 19.4%
O=C(Nc1ccccc1)c1ccc2c(c1)OCCCO2 -0.0609%
Cc1ccc(NC(=O)NC(=O)c2ccccc2)cc1F -0.471%
COc1ccccc1CN1CCCC(N2CCN(c3ccc(F)cc3)CC2)C1 (stereo not drawn) -0.994%
Cc1[nH]c(C)c(S(=O)(=O)N2CCN(c3cccc(C(F)(F)F)c3)CC2)c1C(=O)N1CCCCC1 -4.51%
COc1cccc(N(C(=O)c2snc(C(N)=O)c2N)C(C(=O)NCC2CCCO2)c2c[nH]c3ccccc23)c1 (stereo not drawn) 6.5%
COc1ccccc1OCCOc1ccc(/C=C2\C(=N)N3N=C(C)SC3=NC2=O)cc1 -0.066%
C=C1CCN(Cc2ccc(OC)cc2)S(=O)(=O)c2ccccc21 -1.07%
CC1Sc2ccc(S(=O)(=O)CCC(=O)NCc3ccccc3Cl)cc2NC1=O (stereo not drawn) -0.854%
CC(O)c1ccc(OCCN(C)c2ccccn2)cc1 (stereo not drawn) 0.254%
CC(O)COc1ccccc1 (stereo not drawn) -1.98%
CN(CC(=O)Nc1ccc(F)cc1)C(=O)c1ccc(-c2ccc(Cl)cc2)o1 0.512%
CC(C)[C@@H]1COC(c2cccc(C3=N[C@H](C(C)C)CO3)c2)=N1 1.68%
COc1ccc(OCc2cc(C(=O)N3CCCC3)no2)c2ccccc12 -0.316%
c1cnc(N2CCN(c3ccc4ccccc4n3)CC2)nc1 -2.01%
Cc1cc(=O)n2[nH]c(-c3cccc(Cl)c3)cc2n1 -4.41%
CCCCCC(O)(CCN1CCCCC1)c1ccccc1 (stereo not drawn) -1.88%
Cc1cc(C)cc(OCC(=O)NC(C)c2ccccc2)c1 (stereo not drawn) 6.39%
O=c1[nH]cccc1-c1nc2ccccc2n1Cc1ccc(Cl)cc1 -1.47%
CCCc1cc(=O)n2[nH]c(C)c(-c3ccc(Cl)cc3)c2n1 -3.54%
O=C1CCN(CCc2ccccc2)CCN1CCOc1ccccc1 -5.61%
Cc1cc(C)c(C#N)c(Nc2cccc(Br)c2)n1 -1.91%
O=C(NCCS(=O)(=O)N1CCN(c2ccccc2F)CC1)c1ccc(Br)o1 -2.26%
CCc1ccccc1OCC(=O)Nc1ccc2c(c1)OCCO2 -1.07%
Oc1ccc(C2Nc3cccc4cccc(c34)N2)cc1 1.81%
Cc1ccc(-c2csc(NC3OC(=O)c4ccccc43)n2)cc1 (stereo not drawn) 0.604%
Cc1n[nH]c(=O)c2c1nnn2Cc1ccc(F)cc1 1.28%
COc1ccc(NC(=O)C/C(C)=N/NC(=O)c2cnccn2)cc1Cl -0.652%
CS(=O)(=O)N1CCN(C(=O)CSc2ccccc2)CC1 0.441%
COc1ccc2c(c1)c(C(=O)N/N=C/c1cccs1)c(C)n2C -1.26%
CC(C)OC(=O)c1ccc(COc2ccc3ccc(=O)oc3c2)o1 0.0912%
CNC(=O)c1sc(Nc2ccc(OCc3ccccc3)cc2)nc1C -0.434%
Cc1cccc(C)c1NC(=S)N1CCCCCC1 10.5%
Cc1ccc(O)c(CNc2nc3ccccc3[nH]2)c1 0.249%
COCCNC(=O)c1ccc2nc(Cc3ccc(OC)c(OC)c3)oc2c1 0.18%
CCCc1cc(=O)[nH]c(SCC(=O)N2C(C)CCCC2C)n1 (stereo not drawn) 1.47%
COc1cc(CNCc2ccc(OC)c3ccccc23)cc(OC)c1OC -0.733%
Cc1ccc2oc(C(=O)N3CCN(C)C[C@@H]3C(C)C)c(C)c2c1 -0.0815%
O=C(Nc1cccc(C(F)(F)F)c1)c1cc(Br)cc(Br)c1O -4.54%
CC(C)(C)c1ccc(SCCc2ccncc2)cc1 -0.793%
COc1ccc(C(C(=O)NC(C)(C)C)N(Cc2ccc(F)cc2)C(=O)CCC(=O)Nc2cc(C)on2)cc1 (stereo not drawn) 5.96%
CCOC(=O)c1ccc(NC(=O)Cc2cccs2)cc1 3.73%
CCOc1ccc(N/C=C/C(=O)c2ccccc2)cc1 -1.74%
COc1ccc(N2CCN(S(=O)(=O)CCNC(=O)C34CC5CC(CC(C5)C3)C4)CC2)cc1 -5.62%
COc1ccc(/C=N/OCc2ccccc2C#N)c(OC)c1 -2.05%
CCn1c(SCC(=O)NC2CC2)nnc1-c1ccccc1OC 0.14%
COc1cc2ccccc2cc1C(=O)Nc1ccccc1C -3.04%
CSCCNC(=O)c1ccc2nc(Cc3ccccc3F)oc2c1 2.14%
CC(c1ccccn1)N(C)C(=O)c1ccc2nc(Cc3cccc(Cl)c3)oc2c1 (stereo not drawn) 1.12%
CCCOc1ccc(/C=N/NC(=O)C2CC2)c(OCCC)c1 -5.37%
O=C(CN1CCc2cc3c(cc2C1)OCCCO3)Nc1ccccc1 1.44%
CCn1cc(/C=C(\NC(=O)c2cc(OC)c(OC)c(OC)c2)C(=O)N2CCN(C)CC2)c2ccccc21 0.178%
COc1cccc(NC(=O)C2CCCN(c3ncnc4c3nc3n4CCCCC3)C2)c1 (stereo not drawn) 0.562%
CCCc1ccc(OCCNC(=O)c2ccccc2Br)cc1 -4.26%
